Our source for the growth values is PubChem BioAssay (NCI).

Compounds without any hit were thinned out: in the full panel of roughly 83,000, 20% have a hit.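 Activity criterion: percent growth below 10, measured after cells in 96-well plates were exposed to a single compound concentration for 48 hours.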 Values without a mark were called inactive. Calls of active or inactive are those of the source.

Common to all, as to experiment: NCI-60 one-dose screen, 48 h (100 = growth as untreated, 0 = no growth, -100 = all killed)
Common to all, as to conditions: 10 µM unless noted

In assay [1] the test system is BT-549 breast.
In assay [2] the test system is MDA-MB-435 melanoma.
Assay [3] deals with SW-620 colon.
Assay [4] relates to MCF7 breast.
In assay [5] the test system is HCT-116 colon.
Assay [6] deals with HCC-2998 colon.
The subject of assay [7] is KM12 colon.

Turning to `c1ccc2cc(-c3n(Cc4ccc5ccccc5n4)c4ccccc4[n+]3Cc3ccc4ccccc4n3)ccc2c1`, the growth in assay [1] is -5.25% (active); in assay [2] it was -35.6% (active); in assay [3], -9.76% (active); in assay [4] it was -10.4% (active); in assay [5] it was 2.75% (active); in assay [6] it was -52.7% (active). Further, the growth in assay [7] was -80.8% (active).
For `CCN1CCN(c2nc3ccccc3c3c(=O)c4cc(F)ccc4sc23)CC1`, the growth in assay [1] was 85.7%; in assay [2] it was 10.2%; in assay [3] it was 37.2%; in assay [4], 65.1%; in assay [5] it was 54.8%; in assay [6], 64.9%. The growth in assay [7] is 48.5%.
`CCSc1nnc2c3cc(Br)ccc3n(C)c2n1`: the growth was 95.6% in assay [1]; 104% in assay [2]; 103% in assay [3]; 84.3% in assay [4]; 95.6% in assay [5]; 111% in assay [6]. Also, the growth in assay [7] was 103%.
Consider `COC(=O)c1c2c(c(C)[n+]([O-])c1C)C(=O)C=C(NCc1cccc(Cl)c1)C2=O`, for which the growth in assay [1] was -82.3% (active); in assay [2] it was -92.1% (active); in assay [3] it was -31.4% (active); in assay [4], -61.3% (active); in assay [5], -13.7% (active); in assay [6], -38.3% (active). Moreover, the growth in assay [7] was 0.497% (active).
With `N#C/C(=C\c1ccc[nH]1)c1cc2ccccc2[nH]1`, the growth in assay [1] is 66.9%; in assay [2], 83.2%; in assay [3], 96.3%; in assay [4], 9.04% (active); in assay [5], 63.4%; in assay [6], 63.8%. Also, the growth in assay [7] was 30.7%.
Regarding `CCCCCCCC/C=C\CCCCCCCCOc1cccc(CC(=O)NCC[N+](C)(C)C)c1`, the growth in assay [1] was 74.4%; in assay [2], 91.5%; in assay [3], 96.5%; in assay [4] it was 90.8%; in assay [5] it was 75.2%; in assay [6] it was 66.1%. Further, the growth in assay [7] was 57.8%.
In the case of `Nc1cccc2c(=S)c3ccccc3[nH]c12`, the growth in assay [1] was 102%; in assay [2] it was 106%; in assay [3], 92.6%; in assay [4] it was 85.6%; in assay [5], 93.4%; in assay [6], 106%. For the same compound, the growth in assay [7] is 102%.
With `CCN(CC)c1ccc2c(c1)OS(=O)(=O)N=C2`, the growth in assay [1] is 95.7%; in assay [2], 101%; in assay [3], 103%; in assay [4] it was 94.7%; in assay [5], 99.5%; in assay [6], 114%. Also, the growth in assay [7] is 113%.
As to `N#Cc1c(-c2cccc(F)c2)cc(-c2ccc(Br)s2)[nH]c1=O`, the growth was 65.7% in assay [1]; -25.8% (active) in assay [2]; 28.6% in assay [3]; 63.4% in assay [4]; 30.8% in assay [5]; 110% in assay [6]. Moreover, the growth in assay [7] was 60.1%.
For `COc1ccc(NC(=O)COc2ccccc2)c(C(N)=O)c1`, the growth in assay [1] was 55.9%; in assay [2] it was -70% (active); in assay [3], 27.1%; in assay [4], 23.8%; in assay [5], 25.9%; in assay [6], 46.5%. Moreover, the growth in assay [7] is 25.2%.
Consider `COc1ccc(NS(=O)(=O)c2ccc(-c3cnc(C4CC4)o3)cc2)cc1`, for which the growth in assay [1] was 58.6%; in assay [2] it was 1.55% (active); in assay [3], 20.1%; in assay [4], 29.4%; in assay [5] it was 38.8%; in assay [6], 85.9%. In addition, the growth in assay [7] is 40.2%.
With `FC(F)(F)c1ccc2c(c1)n1cnnc1c1nncn21`, the growth in assay [1] was 103%; in assay [2], 112%; in assay [3] it was 108%; in assay [4] it was 98.2%; in assay [5], 105%; in assay [6] it was 108%. In assay [7], the growth was 110%.
Consider `CS(=O)(=O)Nc1cccc(C(=O)NCc2ccc(N3CCOCC3)cc2)c1`, for which the growth in assay [1] was 95.6%; in assay [2] it was 105%; in assay [3] it was 108%; in assay [4], 99%; in assay [5], 101%; in assay [6], 106%. In addition, in assay [7], the growth is 97.1%.
With `O=S(=O)(Nc1ccc(Cl)c(Cl)c1)c1ccc(-c2cnc(C3CC3)o2)cc1`, the growth in assay [1] was 56.2%; in assay [2], -32.8% (active); in assay [3], 12.8%; in assay [4], 17.9%; in assay [5], 26.1%; in assay [6], 38.2%. Besides, the growth in assay [7] was 20%.
In the case of `CCCCCCCC/C=C\CCCCCCCCOc1cccc(CC(=O)NCC[N+]2(C)CCCC2)c1`, the growth is 115% in assay [1]; 85.7% in assay [2]; 77.9% in assay [3]; 73.4% in assay [4]; 76.2% in assay [5]; 75.9% in assay [6]. For the same compound, the growth in assay [7] was 69.2%.
As to `COc1ccc(/C=N/OCC(O)CN2CCC(O)CC2)cc1OC1CCCC1` (stereo not given), the growth in assay [1] was 88.7%; in assay [2] it was 102%; in assay [3] it was 104%; in assay [4] it was 94.7%; in assay [5], 89.6%; in assay [6] it was 101%. The growth in assay [7] was 109%.
In the case of `O=C1Nc2ccc(Cl)cc2/C1=N/N=C(c1ccccc1)c1ccccc1`, the growth was 100% in assay [1]; 99.8% in assay [2]; 94.1% in assay [3]; 100% in assay [4]; 97.9% in assay [5]; 102% in assay [6]. Further, in assay [7], the growth was 93.4%.
Regarding `OB(O)c1ccccc1`, the growth in assay [1] is 96.2%; in assay [2], 109%; in assay [3], 108%; in assay [4] it was 111%; in assay [5] it was 108%; in assay [6], 109%. For the same compound, in assay [7], the growth is 107%.
`Cc1c(C(=O)Nc2nc(-c3ccccc3)cs2)nnn1-c1cccc2ccccc12`: the growth was 56.7% [50 µM] in assay [1]; 47.2% [50 µM] in assay [2]; 71.6% [50 µM] in assay [3]; 38.7% [50 µM] in assay [4]; 30% [50 µM] in assay [5]; 87.7% [50 µM] in assay [6]. Besides, the growth in assay [7] was 65% [50 µM].
`COc1ccc(OC)c(C2C(C#N)=C(N)Oc3cc(O)ccc32)c1` (stereo not given): the growth in assay [1] was 94.1%; in assay [2], 83.4%; in assay [3] it was 101%; in assay [4], 99.3%; in assay [5] it was 96.3%; in assay [6] it was 109%. Besides, the growth in assay [7] was 94%.
Take `O=c1[nH]c(=O)n(Cc2ccc(F)cc2)cc1F`: the growth is 102% [50 µM] in assay [1]; 104% [50 µM] in assay [2]; 105% [50 µM] in assay [3]; 96.3% [50 µM] in assay [4]; 112% [50 µM] in assay [5]; 112% [50 µM] in assay [6]. In addition, the growth in assay [7] was 106% [50 µM].
On to `Cc1ccc(S(=O)(=O)N(c2ccc(Cl)cc2)c2ccc(Br)cc2C(=O)O)cc1`, for which the growth in assay [1] is 134%; in assay [2], 107%; in assay [3] it was 104%; in assay [4] it was 104%; in assay [5] it was 113%; in assay [6], 115%. The growth in assay [7] was 108%.
On to `COc1ccc(-n2ncc3c4nc(OC)c(S(=O)(=O)c5ccccc5)cc4ccc32)cc1`, for which the growth in assay [1] was 53.1%; in assay [2], 83.3%; in assay [3], 90%; in assay [4], 87.9%; in assay [5], 59.7%; in assay [6], 96.7%. In assay [7], the growth was 90.2%.
As to `O=c1c2c(=NCCN3CCCC3)cc3c(=O)n(CCCN4CCOCC4)c(=O)c4c(-c5ccc(CN6CCCC6)cc5)cc(c(O)n1CCCN1CCOCC1)c2c4-3`, the growth in assay [1] was -50.9% (active); in assay [2], -90.1% (active); in assay [3] it was -45.2% (active); in assay [4] it was -34.8% (active); in assay [5] it was -23.8% (active); in assay [6], -63.7% (active). In addition, in assay [7], the growth is -47.7% (active).
`CN1CCc2c(Sc3ccc(C(=O)NO)cc3)c3ccccc3n2C1`: the growth was 76.9% in assay [1]; 23.7% in assay [2]; 19.6% in assay [3]; 32.5% in assay [4]; 3.85% (active) in assay [5]; 66.5% in assay [6]. For the same compound, the growth in assay [7] is 53.9%.
As for `c1ccc(-c2n(Cc3ccc4ccccc4c3)c3ccccc3[n+]2Cc2ccc3ccccc3c2)cc1`, the growth is -28.2% (active) in assay [1]; -76.4% (active) in assay [2]; -48.5% (active) in assay [3]; -44.2% (active) in assay [4]; -85.4% (active) in assay [5]; -79.3% (active) in assay [6]. In addition, the growth in assay [7] was -86.8% (active).
`COc1cc2cc(Oc3ccc(NC(=O)Nc4cccc(C(F)(F)F)c4)cc3)c(C)nc2cc1OCCN1CCCCC1`: the growth in assay [1] is 79.5%; in assay [2] it was -92.8% (active); in assay [3], -82% (active); in assay [4], -80.4% (active); in assay [5], -23.1% (active); in assay [6] it was -50% (active). The growth in assay [7] is -92.2% (active).
Turning to `CCCCOC(=O)C1OC(Oc2ccc3c(C)cc(=O)oc3c2)[C@@H](OC(C)=O)C(OC(C)=O)C1OC(C)=O` (stereo not given in full), the growth is 103% in assay [1]; 101% in assay [2]; 102% in assay [3]; 91.5% in assay [4]; 88.1% in assay [5]; 109% in assay [6]. In assay [7], the growth is 99.4%.
For the compound `COC(=O)[C@@]12CC[C@@H](C)[C@]3(C[C@@H](c4ccoc4)OC3=O)[C@H]1CC[C@@H]1O[C@@]12C`, the growth is 101% in assay [1]; 99.8% in assay [2]; 97.1% in assay [3]; 96.7% in assay [4]; 95.5% in assay [5]; 101% in assay [6]. Further, in assay [7], the growth was 103%.
`O=C(N/N=C/c1ccc2c(c1)OCO2)c1cnn2c1NC(c1ccccc1)C2` (stereo not given): the growth in assay [1] was 60.6%; in assay [2] it was 3.07% (active); in assay [3] it was 43.6%; in assay [4], 33%; in assay [5], 25.1%; in assay [6], 45.3%. Also, the growth in assay [7] is 21.3%.
Consider `Cc1ccc(C)c2c1sc1nc3nc4sc5ccccc5n4c(=N)c3c(=O)n12`, for which the growth in assay [1] is 115%; in assay [2] it was 121%; in assay [3], 108%; in assay [4], 51.1%; in assay [5], 91.6%; in assay [6], 94.6%. Moreover, the growth in assay [7] was 101%.
`COc1ccc(C2=NOC(CC(=O)N(CCO)CCO)C2)cc1OC1CCCC1` (stereo not given): the growth in assay [1] is 95.5%; in assay [2] it was 104%; in assay [3], 97.7%; in assay [4] it was 95.2%; in assay [5] it was 79.6%; in assay [6], 103%. Besides, in assay [7], the growth was 103%.
Turning to `O=C1c2[nH]cc(CN[C@@H]3CCCN3)c2C(=O)c2c1c(O)c1ccccc1c2O`, the growth is 41.1% in assay [1]; -98.3% (active) in assay [2]; -98.1% (active) in assay [3]; -96.5% (active) in assay [4]; -82.8% (active) in assay [5]; -85.8% (active) in assay [6]. The growth in assay [7] is -89.8% (active).
On to `O=c1[nH]c(=S)c2c(n1CCCO)CCC2`, for which the growth in assay [1] is 107%; in assay [2] it was 97%; in assay [3] it was 103%; in assay [4], 96.5%; in assay [5], 99.1%; in assay [6] it was 108%. In assay [7], the growth was 105%.
Regarding `COc1cc(NC(=O)COc2ccccc2)c(C(N)=O)cc1OC`, the growth is 59.5% in assay [1]; -77.5% (active) in assay [2]; 26.8% in assay [3]; 17.1% in assay [4]; 29.5% in assay [5]; 47.1% in assay [6]. The growth in assay [7] was 29.3%.
